Compound activity: PubChem, National Center for Advancing Translational Sciences (NCATS)
Most compounds without a hit are left out; they make up all but 2.5% or so of the library.
Cruzain inh Det: qHTS Assay for Promiscuous and Specific Inhibitors of Cruzain (with detergent). 200,000 compounds, 0.43% hits. Cruzipain (Trypanosoma cruzi), P25779. Potency, µM, for the others: max response, negative = inhibition, hits mostly inhibitors. purified cruzain, Z-FR-AMC fluorescence, 0.01% Triton;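 also: plate controls were neutral wells for no effect and buffer without enzyme for full effect; nearly all actives have a fitted effect of over 40% in size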
Target sequence (P25779 123-467 limits assumed): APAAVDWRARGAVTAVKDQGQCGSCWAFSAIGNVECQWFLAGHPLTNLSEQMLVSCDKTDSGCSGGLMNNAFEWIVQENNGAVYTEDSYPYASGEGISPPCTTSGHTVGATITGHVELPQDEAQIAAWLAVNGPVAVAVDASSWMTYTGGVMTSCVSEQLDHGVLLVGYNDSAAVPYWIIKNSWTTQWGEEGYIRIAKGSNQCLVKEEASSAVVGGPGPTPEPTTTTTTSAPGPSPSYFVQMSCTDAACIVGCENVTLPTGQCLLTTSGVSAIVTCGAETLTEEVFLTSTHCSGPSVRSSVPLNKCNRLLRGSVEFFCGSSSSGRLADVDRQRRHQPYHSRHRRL
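Z-FR-AMC hydrolysis (2 uM substrate) by cruzain (1.5 nM) monitored kinetically at ex 360/em 450 nm after 15 min room-temperature compound exposure; 0.01% Triton X-100, pH 5.5, 5 mM DTT.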
Cruzain noTriton: qHTS Assay for Promiscuous and Specific Inhibitors of Cruzain (without detergent); Cruzipain (Trypanosoma cruzi), P25779; purified cruzain, Z-FR-AMC fluorescence, no detergent; Potency, µM, inactives show max response, negative = inhibition, actives largely listed as inhibitors; 200,000 compounds, 2.3% hits; AID 1476, 2009;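 also: plate controls were enzyme without inhibitor for no effect and buffer without enzyme for full effect; nearly all actives have a fitted effect of over 40% in size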
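Detergent-free condition (0.00005% Triton X-100) in acetate buffer pH 5.5 with DTT. 1.5 nM enzyme and compound were pre-mixed 15 min, then 2 uM Z-FR-AMC substrate added; reaction progress from fluorescence change between first and third reads (60 s).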
Starred values were filed as active, the others as inactive; ? = inconclusive. Calls follow the shape of the dose curve; as a rule, active = well fitted curve in the direction sought with a large enough effect; inconclusive = small, poorly fitted or top-dose-only effect, or another doubt; inactive = no such curve, though single readings can be large; an effect the other way counts as inactive or inconclusive. Potency is read from the fitted curve at half-maximal effect.

SMILES | Cruzain inh Det | Cruzain noTriton
COC(=O)c1c(Oc2ccc(C(C)=O)cc2)nnc(-c2ccccc2)c1-c1ccccc1 | -8% | -11%
CCCCCCC(=O)Nc1nc(C)c(-c2csc(Nc3cc(OC)ccc3OC)n2)s1 | -2% | 10µM*
CCCCOc1ccc(OC(=O)c2sc3ncn(Cc4cccc(F)c4)c(=O)c3c2C)cc1 | 0% | 10%
COc1ccc(C(=O)NC(=S)N2CCCCC2)cc1[N+](=O)[O-] | 0% | -5%
Cc1nc(NC(=O)c2ccc(-c3cc4ccccc4oc3=O)cc2)ccc1Br | -1% | ?
Nc1nonc1-c1nc2ccccc2n1Cc1c(Cl)cccc1Cl | -4% | 25µM*
COc1ccccc1NS(=O)(=O)c1cc([N+](=O)[O-])ccc1N/N=C/c1c(C)[nH]c2ccccc12 | 0% | 7.9µM*
CCCCC1CCC(C(=O)N2CC(=O)Nc3ccc(Cl)cc3C2c2ccc(F)cc2)CC1 (stereo unspecified) | -3% | -29%
C#CCn1c(=NC(=O)c2ccc(Cl)s2)sc2cccc(OC)c21 | 5% | ?
CCOC(=O)C1=C(c2ccccc2)N=c2s/c(=C\c3cccc(O)c3)c(=O)n2C1c1cccs1 (stereo unspecified) | -4% | -4%
CCOc1ccccc1NC(=O)CCc1c(C)nc2c(c(C)nn2-c2ccccc2)c1C | -2% | 4%
Cc1ccc(-c2nc3ccccc3[nH]2)cc1NC(=O)COc1ccc(Cl)cc1Cl | -1% | 16%
Cc1noc(C)c1C(=O)OCC(=O)NC(c1ccccc1)c1ccccc1 | 1% | -5%
CCOC(=O)c1ccc(N2C(=O)c3n[nH]c(-c4cccs4)c3C2c2ccc(Cl)cc2Cl)cc1 (stereo unspecified) | -1% | 20µM*
Cc1cc(C)c2c(-c3ccc(-c4ccc(C(F)(F)F)cc4)cc3)cc(=O)oc2c1 | 5% | 25µM*
COc1cc2c(cc1NC(=O)COC(=O)[C@@H](NC(=O)c1ccccc1)C(C)C)oc1ccccc12 | -9% | 32µM*
COc1cc2c(cc1NC(=O)COC(=O)[C@@H](NC(=O)c1ccccc1F)C(C)C)oc1ccccc12 | -10% | ?
CCOc1ccc(OCC)c(NC(=O)CCC(=O)N2CCOc3ccccc32)c1 | 1% | 16%
CN1/C(=C\C(=O)COC(=O)CNC(=O)c2ccccc2F)C(C)(C)c2ccccc21 | 22µM* | 20µM*
COc1ccc(-c2n[nH]c3c2C(c2ccc(O)cc2)N(c2ccc(Br)cc2)C3=O)cc1 (stereo unspecified) | -1% | ?
COc1ccccc1C1Nc2cccc3cccc(c23)N1 | -4% | 25µM*
O=C(Nc1ncc(Cc2ccccc2Cl)s1)c1ccc(-c2cccc([N+](=O)[O-])c2)o1 | -1% | 6.3µM*
O=C(Cc1ccccc1)Nc1nnc(-c2cccc([N+](=O)[O-])c2)s1 | -1% | 16µM*
CC(C)n1nc(C(=O)Nc2nnc(SCc3c(Cl)cccc3Cl)s2)c2ccccc2c1=O | -1% | 13µM*
COC(=O)c1ccccc1NC(=O)c1ncoc1-c1ccco1 | 1% | -3%
SMILES | Cruzain inh Det | Cruzain noTriton
CN(C)c1ccc(NC(=O)c2ccc([N+](=O)[O-])cc2Cl)cc1 | -1% | ?
O=C(Nc1cc(Cl)cc(Cl)c1)c1cc(S(=O)(=O)N2CCc3ccccc3C2)ccc1F | 1% | 16µM*
O=C(Nc1ccc2ccccc2c1)c1nn(C23CC4CC(CC(C4)C2)C3)cc1Br | 4% | 10µM*
COc1ccc(C(=O)NC(=S)Nc2cc3oc4ccccc4c3cc2OC)cc1 | -3% | 7.9µM*
Cc1ccc(S(=O)(=O)OC2CCN(C)CC2)cc1 | -2% | 5%
CN(C)c1ccc(C(CNS(=O)(=O)c2ccc(Br)cc2)N2CCOCC2)cc1 (stereo unspecified) | -1% | 16%
Cc1c(C(=O)N2CCCCCC2)c(S(=O)(=O)Nc2ccc(OC(F)(F)F)cc2)c(C)n1C | -4% | ?
O=C(Nc1cc(Cl)cc(Cl)c1)c1ccc(F)c(S(=O)(=O)N2CCCC2)c1 | -3% | 25µM*
O=C(CSc1nc(O)cc(=O)[nH]1)Nc1ccc2c(c1)CCC2 | -11% | 16µM*
COc1ccccc1NC(=O)COc1ccc(/C=N/NS(=O)(=O)c2ccc(C)cc2)cc1 | -3% | -28%
Cn1c(=O)c2c(-c3ccccc3)n3c(c2n(C)c1=O)C(c1ccc([N+](=O)[O-])cc1)Nc1ccccc1-3 (stereo unspecified) | -4% | -5%
c1ccc2[nH]c(CSc3nc4ccccc4o3)nc2c1 | -18% | 13µM*
CCCN1CCN(CCCNC(=O)c2ccc3c(c2)sc2nc(-c4ccc(C)cc4)cn23)CC1 | -2% | 1%
Oc1ccc(Br)cc1-c1cc(-c2ccccc2)n[nH]1 | -14% | -15%
COc1ccc(/C=N/Nc2nc(-c3cccc(S(=O)(=O)N4CCCC4)c3)cs2)cc1OC | -16% | -29%
CCOc1ccc(NC(=O)c2c(NCc3sccc3C)sc3c2CCCCC3)cc1 | -25% | 10%
N#Cc1sc2nc(-c3cccs3)cc(-c3ccccc3)c2c1N | -1% | 16µM*
COCCNC(=O)c1ccc(-n2c(-c3ccccc3)cc3c2CCCCC3)cc1 | -7% | -24%
COC(=O)c1ccc(NC(=O)COc2ccccc2OC)cc1 | -1% | -3%
COc1ccc(/C=C/c2nnc(NC(=O)COc3ccc(C)cc3)s2)cc1 | -3% | ?
O=C1SC(SCc2ccccc2)=N/C1=C\c1ccco1 | -7% | -4%
COc1ccc(CNC(=O)C2CCN(c3nc4ccc(C)cc4[nH]3)CC2)cc1 | -3% | -13%
CCOc1ccc(CCNC(=O)C2CCC(CNS(=O)(=O)c3ccc(Cl)cc3)CC2)cc1OCC (stereo unspecified) | 0% | 7%
O=NN(Cc1ccc(Cl)cc1)[C@@H](C(=O)O)c1ccccc1 | 3% | -3%
C=CCc1cccc2cc(-c3nc4ccc(C(=O)O)cc4[nH]3)c(=O)oc12 | 2% | 7%
SMILES | Cruzain inh Det | Cruzain noTriton
Cn1cc(/C=N/n2cnc3scc(-c4ccc(Cl)cc4)c3c2=O)c2ccccc21 | -4% | 25µM*
COc1ccc(C2(CNC(=O)C(=O)Nc3ccc(F)cc3)CCCC2)cc1OC | -1% | ?
COc1ccc2cc3cc(C(=O)NCc4ccco4)oc3nc2c1 | -8% | 6%
C[N+]1(C)CCc2cc(O)c(O)cc2[C@H]1Cc1ccc(O)c(O)c1 | -4% | -6%
Cc1cccc(C2=NN(c3ccccc3)[C@@H](C(=O)N3CCOC3=O)[C@@H]2C)c1 | 0% | 1%
COc1ccc(CNC(=O)Cc2c(C)c3ccc(O)cc3oc2=O)cc1 | -23% | 25µM*
CCc1ccc(-n2cc(-c3ccc([N+](=O)[O-])cc3)[nH]c2=S)cc1 | -5% | 25µM*
CC(C)(C)C1CCc2oc3ccc(NS(=O)(=O)c4ccc(C(=O)O)cc4)cc3c2C1 (stereo unspecified) | -24% | ?
COc1ccc(NC(=O)c2nn(C34CC5CC(CC(C5)C3)C4)cc2[N+](=O)[O-])cc1 | -4% | -1%
Cc1nc(NC(=O)c2cccc(-c3cc4ccccc4oc3=O)c2)ccc1Br | -11% | 20µM*
CN(C)c1ncc2ncc(=O)n(C[C@H]3CCCO3)c2n1 | -10% | -8%
ClC1=C(Cl)C2(Cl)C3C4C=CC(C4)C3C1(Cl)C2(Cl)Cl (stereo unspecified) | 7% | 8%
